From PMC5540273 (PLoS ONE, 2017)

How the values were obtained:
Conditions in all cases: concentration: 1 μM, replicates: in singlicate; n = 1
PLK2 = tested on: PLK2
PLK3 = tested on: PLK3
PLK4 = tested on: PLK4
PRKCD = tested on: PRKCD
PRKCE = tested on: PRKCE
PRKCH = tested on: PRKCH
PRKCI = tested on: PRKCI
PRKCQ = tested on: PRKCQ
PRKD1 = tested on: PRKD1
PRKD2 = tested on: PRKD2
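Also: KINOMEscan kinase panel screen.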

SMILES | %Inh (PLK2) [%] | %Inh (PLK3) [%] | %Inh (PLK4) [%] | %Inh (PRKCD) [%] | %Inh (PRKCE) [%] | %Inh (PRKCH) [%] | %Inh (PRKCI) [%] | %Inh (PRKCQ) [%] | %Inh (PRKD1) [%] | %Inh (PRKD2) [%]
O=C(Nc1cccc(-c2nn3ccccc3c2-c2ccnc(Nc3cccc(F)c3)n2)c1)c1c(F)ccc(F)c1Cl [GSK357952] | 0 | 2 | 0 | 8 | 0 | 31 | 0 | 38 | 21 | 0
Cn1cc(-c2[nH]c3cc(NC(=O)[C@H](N)C4CCCCC4)cc4c3c2C=NNC4=O)cn1 | 68 | 36 | 99.9 | 45 | 79 | 53 | 59 | 78 | 0 | 0
C[C@@H]1CC[C@@H](C(=O)Nc2ccccc2)CN1c1cc(-c2ccc3c(N)n[nH]c3c2)nc(N)n1 [GSK2286062] | 0 | 0 | 0 | 9 | 6 | 14 | 15 | 0 | 0 | 23
COc1ccc(-c2coc3ccc(-c4nnc(SCc5ccc(OC)c(C(F)(F)F)c5)o4)cc23)cc1 | 15 | 14 | 8 | 9 | 0 | 0 | 0 | 0 | 0 | 0
C[C@@H](Oc1cc(-n2cnc3cc(-c4ccnc(NCCS(C)(=O)=O)c4)ccc32)sc1C(N)=O)c1ccccc1Cl [GSK907232] | 99.2 | 99.4 | 32 | 11 | 3 | 0 | 9 | 31 | 0 | 0
COCCOCCOc1cc2ncc3c4ccc(C#N)cc4[nH]c3c2cc1OC | 0 | 0 | 13 | 0 | 11 | 0 | 33 | 35 | 0 | 0
O=C(NC1CCN(c2ccnc(Nc3ccc(F)cc3)n2)C1)c1cc2ccccc2s1 (centres unmarked) [GSK1379716] | 0 | 0 | 1 | 0 | 2 | 30 | 15 | 16 | 21 | 28
CN1CCN(CCCNc2nccc(-c3c(-c4ccc(F)cc4)nn4cc(C(F)(F)F)ccc34)n2)CC1 [GW621581] | 0 | 0 | 12 | 7 | 0 | 20 | 19 | 7 | 47 | 34
Cl.Cl.NCC(C(=O)Nc1cc(Br)c(-c2ccnc3[nH]ccc23)s1)c1ccccc1 (centres unmarked) [GSK1269851] | 16 | 2 | 0 | 70 | 58 | 63 | 26 | 73 | 0 | 0
COc1ccc(Nc2nccc(NCCNC(=O)c3cc4ccccc4s3)n2)cc1 [GSK1379896] | 0 | 0 | 0 | 0 | 2 | 0 | 25 | 9 | 0 | 0
Cl.NC(=O)c1cccc(Nc2nccc(Nc3ccc(Oc4c(Cl)cccc4Cl)c(Cl)c3)n2)c1 [GW659009] | 0 | 30 | 0 | 0 | 0 | 0 | 0 | 0 | 0 | 0
c1ccc(Oc2ccc(Nc3ccnc4cc(-c5ccc(CNCCN6CCOCC6)o5)ccc34)cc2)nc1 [GW567145] | 0 | 0 | 43 | 0 | 12 | 4 | 39 | 4 | 0 | 13
COc1cc2c(cc1OCCN1CCNCC1)ncc1c3ccc(C#N)cc3[nH]c21 | 22 | 20 | 32 | 0 | 19 | 0 | 24 | 0 | 0 | 0
COc1cc(Nc2nccc(-c3c(-c4cccc(NC(=O)c5c(F)cccc5F)c4)nn4ncccc34)n2)cc(OC)c1OC [GSK327238] | 68 | 92.7 | 44 | 79 | 14 | 67 | 9 | 90.2 | 6 | 14
Cc1ccc(C(=O)N2CC[C@@H](O)C2)cc1-n1c(C)cc(OCc2ccc(F)cc2F)c(Br)c1=O | 0 | 0 | 0 | 0 | 0 | 0 | 2 | 0 | 0 | 0
CC(C)c1nc(-c2cccc(NS(=O)(=O)c3c(F)cccc3F)c2F)c(-c2ccnc(Nc3ccc(N4CCOCC4)nc3)n2)s1 [GSK2008607] | 0 | 4 | 100 | 0 | 0 | 22 | 36 | 18 | 93.8 | 99.2
COc1ccc(CNC(=O)NC2CCN(c3ccnc(Nc4ccc(F)cc4)n3)CC2)cc1 [GSK1379788] | 0 | 0 | 0 | 0 | 0 | 0 | 0 | 0 | 5 | 6
O=C(Nc1ccccc1F)NC1CCN(c2ccnc(Nc3ccc(F)cc3)n2)CC1 [GSK1379800] | 0 | 0 | 0 | 0 | 2 | 0 | 18 | 0 | 0 | 2
Cc1ccc(C(=O)Nc2ccc(Nc3ccnc4cc(-c5nccs5)ccc34)cc2O)cc1.Cl [GW494702] | 0 | 0 | 98.4 | 0 | 16 | 5 | 2 | 13 | 0 | 2
Cc1ccc(F)c(C(=O)Nc2cccc(-c3nn4ccccc4c3-c3ccnc(Nc4cccc(F)c4)n3)c2)c1F [GSK361061] | 3 | 9 | 10 | 25 | 2 | 25 | 0 | 27 | 14 | 12
CN(C)S(=O)(=O)c1cc(-c2ccc3nccc(-c4cccc(S(N)(=O)=O)c4)c3c2)cnc1N [GSK1669921] | 2 | 0 | 0 | 0 | 15 | 29 | 7 | 10 | 0 | 0
CN(C)Cc1ccc(-c2ccc3c(Nc4ccc(Oc5ccccn5)cc4)ccnc3c2)o1 [GW567148] | 0 | 0 | 37 | 0 | 0 | 7 | 0 | 0 | 0 | 4
COc1cccc(C(=O)Nc2cccc(Oc3ccc4nc(NC(=O)C5CC5)cn4n3)c2)c1 | 0 | 14 | 5 | 25 | 0 | 0 | 40 | 0 | 0 | 44
Cl.c1ccc(-c2ccc3c(Nc4ccc5[nH]ccc5c4)ccnc3c2)nc1 [GW440138] | 0 | 0 | 9 | 0 | 11 | 12 | 0 | 0 | 1 | 2
Cl.Cl.NCC(NCc1ccc(-c2ccnc3[nH]ccc23)s1)c1ccccc1 (centres unmarked) [GSK1321565] | 5 | 0 | 49 | 91.1 | 84 | 85 | 0 | 55 | 0 | 21
CSc1cccc2c(-c3ccncn3)c(-c3ccc(F)cc3)nn12 [GW514786] | 40 | 0 | 2 | 0 | 11 | 6 | 5 | 19 | 0 | 2
Cl.c1ccc(-c2ccc3c(Nc4ccc5[nH]ncc5c4)ccnc3c2)nc1 [GW440137] | 0 | 0 | 7 | 4 | 5 | 0 | 17 | 0 | 3 | 12
COc1cccc(C2=C(Nc3ccc(Cl)c(C(=O)O)c3)C(=O)NC2=O)c1 [SB-390769] | 100 | 100 | 1 | 0 | 32 | 25 | 21 | 0 | 0 | 6
Cn1cc(-c2ccc3c(c2)CCN3C(=O)Cc2cccc(Cl)c2)c2c(N)ncnc21 [GSK2606590] | 0 | 0 | 6 | 15 | 0 | 27 | 0 | 10 | 0 | 0
